# Out of some 360,000 compounds screened, about 3,800 (1.1%) were called active.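 The calls were made as follows: active = compounds causing at least 50% loss of cell viability in the single-dose screen, relative to plate controls; inactive = the rest.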 This excerpt belongs to a sample that is enriched for actives.
# Experiment: TRAIL-exposed caspase-8 expressing cell killing – NB7+C8 cells, ATPlite luminescence, TRAIL sensitizer project, primary screen (AID 624354)
# Details: at 10 µM, stronger effect = higher value
row,SMILES,"inhibition (viability loss, TRAIL sensitization)"
1,O=C(Nc1cccc2c1N(C(=O)c1ccco1)CCC2)c1ccco1,-4.17% (inactive)
2,CC(=O)Nc1ccc(SCC(=O)NC(=O)c2ccc(Cl)cc2)cc1,-7.06% (inactive)
3,COc1ccccc1-n1nnnc1S(=O)(=O)Cc1ccc(Cl)cc1,9% (inactive)
4,Cc1cnc(NC(=O)Cn2cnc3c2c(=O)n(C)c(=O)n3C)s1,-2.16% (inactive)
5,Cc1cc(Cl)c(S(=O)(=O)Nc2ccc3c(c2)OCCO3)cc1OCC(N)=O,1.34% (inactive)
6,CC(C)Cn1c(N)c(C(=O)COC(=O)CN2C(=O)C3CC=CCC3C2=O)c(=O)n(C)c1=O (stereo not given),13.4% (inactive)
7,Cc1c(Cl)c([N+](=O)[O-])nn1CC(=O)NCCCN1CCOCC1,27.8% (inactive)
8,CN(C)CCCn1c(N)c(C#N)c2nc(C#N)c(C#N)nc21,-10.7% (inactive)
9,COc1ccc(-c2noc(CNC(=O)C(C)Oc3ccccc3)n2)cc1 (stereo not given),-4.7% (inactive)
10,COc1cccc(CNC(=O)C2CCCN(S(=O)(=O)N3CC(C)CC(C)C3)C2)c1 (stereo not given),-1.49% (inactive)
11,CCCNC(=O)C1(C)CCN1C(=O)Cc1ccc(-c2ccccc2)cc1 (stereo not given),5.54% (inactive)
12,CCOC(=O)C1=C(C)OC(N)=C(C#N)C1c1cncc(-c2ccc(F)cc2)c1 (stereo not given),-2.49% (inactive)
13,C=CCN(C(=O)Nc1ccc2c(c1)nc(C)n2C)c1ccccc1,14.6% (inactive)
14,Cc1ccc(N2CCN(c3ccc(C)cc3)C2c2ccccn2)cc1,-11.7% (inactive)
15,CCOC(=O)c1sc(NC(=O)CSc2nc(O)c(Cc3ccccc3)c(=O)[nH]2)nc1C,-1.62% (inactive)
16,Cc1csc(SCC(=O)Nc2ccc(C)c(S(=O)(=O)N(C)C)c2)n1,1.13% (inactive)
17,O=c1c2c(nc3cc(-c4cccc(Cl)c4)[nH]n13)CCCC2,63.1% (active)
18,O=C(NCC(O)c1nc2ccccc2[nH]1)c1ccc(Br)cc1 (stereo not given),-0.934% (inactive)
19,CCn1c(NC(=O)c2nn(C)cc2Br)nc2ccccc21,16.9% (inactive)
20,CC(=C/c1ccccc1)/C=N/NC(=O)c1cc(C)oc1C,54.5% (active)

row,SMILES,"inhibition (viability loss, TRAIL sensitization)"
1,COc1ccc(C(C(=O)NC2CCCCC2)N(C(=O)CCl)c2ccccc2Cl)cc1 (stereo not given),94.5% (active)
2,O=C(C(Cc1ccccc1)n1cccc1)N1CCN(C2CCCCC2)CC1 (stereo not given),1.84% (inactive)
3,Cc1cccc(C)c1NC(=O)C(c1cccc2ccccc12)n1c(=O)c(-c2ccco2)nc2ccccc21 (stereo not given),-6.27% (inactive)
4,Cc1cc(Br)cn2c(Cc3ccccc3C(F)(F)F)c(-c3ccc(Cl)cc3)nc12,22.1% (inactive)
5,COc1ccc(C(CCN(Cc2ccc(OC)c(OC)c2)C(=O)CCl)c2ccccc2)cc1 (stereo not given),97.3% (active)
6,O=C(N/N=C/c1ccccc1O)/C(=C/c1ccccc1)CCO,51.4% (active)
7,CC(=O)Nc1cccc(C(=O)OCC(=O)NCc2cc(C)c(O)c(C)c2)c1,-2.97% (inactive)
8,O=C(NC1CCCCC1)C(c1cc2ccccc2o1)n1c(=O)c(-c2ccco2)nc2ccccc21 (stereo not given),1.96% (inactive)
9,Cc1c(O)c(C)c2c(c1O)C(=O)C[C@@H](c1ccccc1)O2,18.2% (inactive)
10,ClC1(Cl)CC1CSc1ncn[nH]1 (stereo not given),-13.6% (inactive)
11,O=C(CCc1ccccc1)NCCc1cccs1,-4.77% (inactive)
12,O=C(Nc1ccc(Cl)cn1)c1ccc2c(c1)OCCO2,64% (active)
13,COc1cccc(-c2ccc(SCC(=O)N3CCN(c4ccccc4)CC3)nn2)c1,6.26% (inactive)
14,CSCCC(NC(N)=O)C(=O)N(C)CC(=O)Nc1ccc(C)cc1 (stereo not given),-24.9% (inactive)
15,COc1ccc(/C=N/Nc2ccccc2C(=O)O)cc1,55.9% (active)
16,N/C(=N\OC(=O)CCC1CCCCC1)c1ccccn1,-5.71% (inactive)
17,COC(=O)C[C@@H]1C=C[C@@H](NC(=O)c2cccnc2)[C@@H](CO)O1,-8.25% (inactive)
18,Cc1c(CNCCc2ccccc2)c(C(=O)O)c(C)n1-c1ccccc1,-25.6% (inactive)
19,CC(C)(C)NC(=O)C(CCc1ccccc1)n1c(=O)c(-c2ccccc2)nc2ccccc21 (stereo not given),-2.69% (inactive)
20,COc1ccc(OC)c(NC(=O)CSc2nc(N)c(-c3ccccc3)c(=O)[nH]2)c1,-16.4% (inactive)

row,SMILES,"inhibition (viability loss, TRAIL sensitization)"
1,COc1cc(NC(=O)c2[nH]cnc2C(N)=O)cc(C(=O)Nc2cccc(C(F)(F)F)c2)c1,86% (active)
2,O=C(Cc1ccccc1)N1CCN(S(=O)(=O)c2ccc([N+](=O)[O-])cc2)CC1,-7.16% (inactive)
3,CC(C)C(NC(=O)C1CCC(C(C)(C)C)CC1)C(=O)NCCCN1CCCCC1 (stereo not given),8.66% (inactive)
4,CCCCN1Cc2c(nc3cc(-c4ccccc4)[nH]n3c2=O)C1=O,-2.49% (inactive)
5,CC(=O)NNc1cc(=O)c2c(=O)n(C)c(=O)n(C)c2[nH]1,7.17% (inactive)
6,Cc1cc([N+](=O)[O-])c(=O)[nH]c1C,16.2% (inactive)
7,CCCn1nc(Oc2nc(NC(C)C)nc(N(C)C)n2)ccc1=O,-7.89% (inactive)
8,CN1CC(c2ccccc2)C2(COc3ccccc3C2=O)C12C(=O)Nc1ccccc12 (stereo not given),1.61% (inactive)
9,Cc1cccc(C(=O)OC(C)C(=O)NC2CCCc3ccccc32)c1O (stereo not given),12.2% (inactive)
10,Cc1cccc(NS(=O)(=O)c2ccc(C)c(C(=O)NCc3cccnc3)c2)c1,-5.47% (inactive)
11,CCCCCc1c(-c2ccc(OC)c(OC)c2)ncn1CCc1ccccc1OC,51.2% (active)
12,O=C(CSc1c2c(nc3ccc(Cl)cc13)CCCC2)NCc1ccco1,7.83% (inactive)
13,C#Cc1cc(N2CCN(C(=O)c3ccoc3)CC2)n2nc(-c3cccc(Cl)c3)cc2n1,91.7% (active)
14,NC(c1csc(NC(=O)Nc2cccc(C(F)(F)F)c2)n1)C1CCCCC1 (stereo not given),88.8% (active)
15,CCOc1cc(/C=N/NC(=O)c2c(C)nc3ccc(Cl)cn23)ccc1O,-7.66% (inactive)
16,COc1ccc(OC)c(NC(=O)c2ccc3c(c2)C(=O)N(c2ccc(OC(C)=O)cc2)C3=O)c1,-0.949% (inactive)
17,Fc1ccc2cnc(-c3ccccc3)cc2c1,-5.36% (inactive)
18,Clc1ccc(-c2cc(-c3ccccn3)on2)c(Cl)c1,87.7% (active)
19,CC1(C)CC(=O)C=C(NC2CC(C)(C)NC(C)(C)C2)C1,-7.42% (inactive)
20,COc1ccc(CN2CC(C(=O)NCCc3ccc(Cl)cc3)CC2=O)cc1 (stereo not given),10.4% (inactive)

# Reference: PubChem BioAssay AID624354 (Sanford-Burnham Center for Chemical Genomics, 2012)
